# Measurements reported in PubChem BioAssay AID1159580 (chemical genetic matrix, 2015).
# Hit rate of the full screen: of about 5,500 compounds, about 2,000 (36%) were called active. Roughly 18% stayed inconclusive and do not appear here. The list shows a part of the results. A number with no mark means an inactive call. No stated cut-off is given here; in the data, active means normalized growth mostly below about 0.91 (no sharp cut-off); inconclusive means no clear call, values can overlap the other calls; inactive means mostly above about 0.92.
# Assay: chemical genetic growth profiling, strain panel (AID 1159580);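 further: tested at 20 µM; growth read once vehicle control cultures reached saturation at 30 °C; 1 = growth at the plate median or of vehicle wells; lower values mean less growth of the strain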
# Conditions: growth OD
structure (smiles),measurement,setting,value
CC(C)=CCc1c(O)cc2oc(C)cc(=O)c2c1O,normalized growth,"S. cerevisiae deletion strains, locus YJR043C, strain POL32, active compounds read low",0.847 (active)
same,normalized growth,"S. cerevisiae deletion strains, locus YJR066W, strain TOR1, active compounds read low",0.941
same,normalized growth,"S. cerevisiae deletion strains, locus YJR075W, strain HOC1, active compounds read low",1.03
same,normalized growth,"S. cerevisiae deletion strains, locus YKL009W, strain mrt4, active compounds read low",0.974
same,normalized growth,"S. cerevisiae deletion strains, locus YKL068W, active compounds read low",0.982
same,normalized growth,"S. cerevisiae deletion strains, locus YKL085W, strain MDH1 (second series), active compounds read low",0.983
same,normalized growth,"S. cerevisiae deletion strains, locus YKL085W, strain MDH1, active compounds read low",0.983
same,normalized growth,"S. cerevisiae deletion strains, locus YKL160W, strain elf1, active compounds read low",0.963
same,normalized growth,"S. cerevisiae deletion strains, locus YKL190W, strain CNB1, active compounds read low",1
same,normalized growth,"S. cerevisiae deletion strains, locus YKR001C, strain vps1, active compounds read low",0.723 (active)
same,normalized growth,"S. cerevisiae deletion strains, locus YKR026C, strain gcn3, active compounds read low",0.977
same,normalized growth,"S. cerevisiae deletion strains, locus YKR091W, strain srl3, active compounds read low",0.98
same,normalized growth,"S. cerevisiae deletion strains, locus YLL001W, strain dnm1, active compounds read low",0.964
same,normalized growth,"S. cerevisiae deletion strains, locus YLL026W, active compounds read low",0.981
same,normalized growth,"S. cerevisiae deletion strains, locus YLL041C, strain sdh2, active compounds read low",0.979
same,normalized growth,"S. cerevisiae deletion strains, locus YLR027C, strain aat2, active compounds read low",0.983
same,normalized growth,"S. cerevisiae deletion strains, locus YLR039C, strain RIC1, active compounds read low",0.834
same,normalized growth,"S. cerevisiae deletion strains, locus YLR058C, strain SHM2, active compounds read low",0.966
same,normalized growth,"S. cerevisiae deletion strains, locus YLR102C, strain apc9, active compounds read low",0.987
same,normalized growth,"S. cerevisiae deletion strains, locus YLR113W, strain HOG1, active compounds read low",0.854 (active)
same,normalized growth,"S. cerevisiae deletion strains, locus YLR221C, strain rsa3, active compounds read low",0.95
same,normalized growth,"S. cerevisiae deletion strains, locus YLR258W, strain gsy2, active compounds read low",0.97
same,normalized growth,"S. cerevisiae deletion strains, locus YLR262C, strain YPT6 (second series), active compounds read low",0.781 (active)
same,normalized growth,"S. cerevisiae deletion strains, locus YLR268W, strain sec22, active compounds read low",0.939
same,normalized growth,"S. cerevisiae deletion strains, locus YLR320W, strain mms22, active compounds read low",0.961
same,normalized growth,"S. cerevisiae deletion strains, locus YLR330W, strain CHS5, active compounds read low",0.937
same,normalized growth,"S. cerevisiae deletion strains, locus YLR342W, strain FKS1, active compounds read low",0.974
same,normalized growth,"S. cerevisiae deletion strains, locus YLR357W, strain rsc2, active compounds read low",0.913
same,normalized growth,"S. cerevisiae deletion strains, locus YLR370C, strain arc18, active compounds read low",0.996
same,normalized growth,"S. cerevisiae deletion strains, locus YLR371W, strain rom2, active compounds read low",0.957
same,normalized growth,"S. cerevisiae deletion strains, locus YLR384C, strain iki3, active compounds read low",0.976
same,normalized growth,"S. cerevisiae deletion strains, locus YLR418C, strain cdc73, active compounds read low",0.898
same,normalized growth,"S. cerevisiae deletion strains, locus YML016C, strain PPZ1, active compounds read low",0.997
same,normalized growth,"S. cerevisiae deletion strains, locus YML032C, strain rad52, active compounds read low",0.907
same,normalized growth,"S. cerevisiae deletion strains, locus YML120C, strain ndi1, active compounds read low",0.98
same,normalized growth,"S. cerevisiae deletion strains, locus YML124C, strain tub3, active compounds read low",0.985
same,normalized growth,"S. cerevisiae deletion strains, locus YMR058W, strain fet3, active compounds read low",0.946
same,normalized growth,"S. cerevisiae deletion strains, locus YMR078C, strain ctf18, active compounds read low",0.994
same,normalized growth,"S. cerevisiae deletion strains, locus YMR125W, strain sto1, active compounds read low",0.981
same,normalized growth,"S. cerevisiae deletion strains, locus YMR129W, active compounds read low",0.98
same,normalized growth,"S. cerevisiae deletion strains, locus YMR205C, strain PFK2, active compounds read low",0.954
same,normalized growth,"S. cerevisiae deletion strains, locus YMR223W, strain ubp8, active compounds read low",0.931
same,normalized growth,"S. cerevisiae deletion strains, locus YMR231W, strain pep5, active compounds read low",0.981
same,normalized growth,"S. cerevisiae deletion strains, locus YMR263W, strain SAP30, active compounds read low",0.992
same,normalized growth,"S. cerevisiae deletion strains, locus YMR307W, strain GAS1, active compounds read low",0.549 (active)
same,normalized growth,"S. cerevisiae deletion strains, locus YNL067W, strain RPL9B, active compounds read low",1.01
same,normalized growth,"S. cerevisiae deletion strains, locus YNL071W, strain lat1, active compounds read low",0.975
same,normalized growth,"S. cerevisiae deletion strains, locus YNL153C, strain GIM3, active compounds read low",0.932
same,normalized growth,"S. cerevisiae deletion strains, locus YNL183C, strain NPR1, active compounds read low",0.91
same,normalized growth,"S. cerevisiae deletion strains, locus YNL209W, strain ssb2, active compounds read low",0.996
same,normalized growth,"S. cerevisiae deletion strains, locus YNL233W, strain BNI4, active compounds read low",0.926
same,normalized growth,"S. cerevisiae deletion strains, locus YNL248C, strain rpa49, active compounds read low",0.968
same,normalized growth,"S. cerevisiae deletion strains, locus YNL250W, strain rad50, active compounds read low",0.993
same,normalized growth,"S. cerevisiae deletion strains, locus YNL271C, strain bni1, active compounds read low",0.98
same,normalized growth,"S. cerevisiae deletion strains, locus YNL298W, strain CLA4, active compounds read low",0.954
same,normalized growth,"S. cerevisiae deletion strains, locus YNL307C, strain MCK1, active compounds read low",0.989
same,normalized growth,"S. cerevisiae deletion strains, locus YNL322C, strain KRE1 (second series), active compounds read low",0.964
same,normalized growth,"S. cerevisiae deletion strains, locus YNR049C, strain mso1, active compounds read low",0.964
same,normalized growth,"S. cerevisiae deletion strains, locus YNR052C, strain pop2, active compounds read low",1
same,normalized growth,"S. cerevisiae deletion strains, locus YOL012C, strain htz1",1.24
same,normalized growth,"S. cerevisiae deletion strains, locus YOL147C, strain pex11, active compounds read low",0.954
same,normalized growth,"S. cerevisiae deletion strains, locus YOR001W, strain rrp6, active compounds read low",0.981
same,normalized growth,"S. cerevisiae deletion strains, locus YOR061W, strain CKA2, active compounds read low",0.955
same,normalized growth,"S. cerevisiae deletion strains, locus YOR069W, strain VPS5, active compounds read low",0.987
same,normalized growth,"S. cerevisiae deletion strains, locus YOR070C, strain gyp1, active compounds read low",0.983
same,normalized growth,"S. cerevisiae deletion strains, locus YOR080W, strain dia2, active compounds read low",1
same,normalized growth,"S. cerevisiae deletion strains, locus YOR083W, strain WHI5, active compounds read low",0.947
same,normalized growth,"S. cerevisiae deletion strains, locus YOR106W, strain vam3, active compounds read low",0.934
same,normalized growth,"S. cerevisiae deletion strains, locus YOR136W, strain idh2, active compounds read low",0.979
same,normalized growth,"S. cerevisiae deletion strains, locus YOR144C, strain elg1, active compounds read low",0.965
same,normalized growth,"S. cerevisiae deletion strains, locus YOR184W, strain ser1, active compounds read low",0.829 (active)
same,normalized growth,"S. cerevisiae deletion strains, locus YOR231W, strain MKK1, active compounds read low",0.958
same,normalized growth,"S. cerevisiae deletion strains, locus YOR265W, strain rbl2, active compounds read low",0.971
same,normalized growth,"S. cerevisiae deletion strains, locus YOR270C, strain vph1, active compounds read low",1.08
same,normalized growth,"S. cerevisiae deletion strains, locus YOR290C, strain snf2, active compounds read low",0.939
same,normalized growth,"S. cerevisiae deletion strains, locus YOR316C, strain cot1, active compounds read low",0.997
same,normalized growth,"S. cerevisiae deletion strains, locus YPL051W, strain arl3, active compounds read low",0.952
same,normalized growth,"S. cerevisiae deletion strains, locus YPL055C, strain LGE1, active compounds read low",0.945
same,normalized growth,"S. cerevisiae deletion strains, locus YPL078C, strain atp4, active compounds read low",0.966
same,normalized growth,"S. cerevisiae deletion strains, locus YPL106C, strain sse1, active compounds read low",0.978
same,normalized growth,"S. cerevisiae deletion strains, locus YPL240C, strain hsp82, active compounds read low",0.982
same,normalized growth,"S. cerevisiae deletion strains, locus YPL256C, strain CLN2, active compounds read low",1.01
same,normalized growth,"S. cerevisiae deletion strains, locus YPR119W, strain clb2, active compounds read low",0.995
same,normalized growth,"S. cerevisiae deletion strains, locus YPR141C, strain kar3, active compounds read low",1
same,normalized growth,"S. cerevisiae deletion strains, locus YPR163C, strain tif3, active compounds read low",0.975
same,normalized growth,"S. cerevisiae deletion strains, locus YPR167C, strain met16, active compounds read low",0.956
same,normalized growth,"S. cerevisiae deletion strains, strain wtn01, active compounds read low",0.891 (active)
same,normalized growth,"S. cerevisiae strains, strain wild type, active compounds read low",0.922
